Only some compounds are listed: those with a hit (about 6.6% of all), similar ones and a draw of the others.
RGS4 inhibitor: human RGS4 inhibition; Transcreener GDP fluorescence polarization, RGS4-accelerated GTP hydrolysis; P49798; Potency, µM (doses to about 114 µM), most hits filed as inhibitors; hit rate 0.039% among 390,000; also: nearly all actives have a fitted effect of over 75% in size
Target sequence (P49798 whole entry, looked up): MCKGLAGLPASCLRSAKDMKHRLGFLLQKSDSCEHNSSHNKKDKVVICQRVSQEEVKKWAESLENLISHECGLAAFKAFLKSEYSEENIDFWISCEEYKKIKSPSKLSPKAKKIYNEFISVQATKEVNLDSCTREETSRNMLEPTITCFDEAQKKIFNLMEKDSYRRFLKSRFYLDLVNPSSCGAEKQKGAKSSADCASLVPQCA
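MLSMR compounds (23 nl, pin-transferred) preincubated 10 min at room temperature with a 500nM (2x) first reagent, then RGS4 at 900nM (2x) plus Transcreener GDP mix added; fluorescence polarization (620/688 nm) read before and after 90 min at 30 °C.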
KB-3-1 tox: kills parental KB-3-1 adenocarcinoma cells | KB-3-1 viability, CellTiter-Glo ATP luminescence, 72 h | Potency, µM (highest dose often 46.1 µM), most hits filed as cytotoxic | hit rate 1.4% among 400,000 | AID 1347075; also: nearly all actives have a fitted effect of over 60% in size
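Multi-concentration cytotoxicity screen in KB-3-1 cells grown in DMEM lacking phenol red with 10% FBS. After 72 h at 37 °C with compound, ATP-dependent luminescence was recorded.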
MCF10A rereplic: induces DNA re-replication in MCF 10a normal breast cells | MCF 10A DNA re-replication, Hoechst nuclear intensity, 48 h | Potency, µM (doses to about 46.1 µM), usual class: activators | hit rate 2.9% among 350,000 | AID 624296; also: nearly all actives have a fitted effect of over 50% in size
SW480 rereplic: induces DNA re-replication in SW480 colon adenocarcinoma cells; hit rate 1.8% among 340,000; Potency, µM (top dose mostly 46.1 µM), most hits filed as activators; AID 624297; SW480 DNA re-replication, Hoechst DNA content imaging, 48 h; also: nearly all actives have a fitted effect of over 55% in size
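Cells (250 per well) received 23 nL compound or DMSO by pin tool and were kept 48 hr at 37 C, 5% CO2. Nuclei were then stained with Hoechst for 40 min and scanned for DNA content.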
TSG101-PTAP inh: blocks PTAP/TSG101 interaction to inhibit HIV-1 budding | Fluorescence polarization, FITC-PTAP peptide / Tsg101 binding | Potency, µM (titrated, usually from 115 µM), usual class: inhibitors | 340,000 tested, under 10 active | AID 493005; active = well fitted inhibition curve with a large enough effect in the main read-out, with a control signal flat, not every such curve was filed as active; inconclusive = small, poorly fitted or top-dose-only effect, or effect the other way, or a change in a side signal; inactive = no such curve, though single readings can be large or run the other way
Target sequence (Q99816 whole entry, looked up): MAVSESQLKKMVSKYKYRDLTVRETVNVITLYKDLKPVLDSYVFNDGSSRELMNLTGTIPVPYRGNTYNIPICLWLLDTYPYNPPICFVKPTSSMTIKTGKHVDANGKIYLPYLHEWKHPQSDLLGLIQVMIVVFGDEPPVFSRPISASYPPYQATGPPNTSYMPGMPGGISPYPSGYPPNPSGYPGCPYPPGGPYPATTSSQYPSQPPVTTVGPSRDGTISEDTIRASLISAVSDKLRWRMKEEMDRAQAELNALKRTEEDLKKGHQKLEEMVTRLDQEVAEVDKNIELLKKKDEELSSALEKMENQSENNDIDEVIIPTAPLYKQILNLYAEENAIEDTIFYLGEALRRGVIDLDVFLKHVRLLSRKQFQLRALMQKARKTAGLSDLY
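Fluorescence polarization binding of Tsg101 binding domain (10 uM final) to FITC-labeled PTAP peptide (50 nM final) in HEPES pH 7.5 buffer with NaCl, Tween 20, EDTA, TCEP. Compounds added before peptide; binding 20 min at RT.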
KB-V1 MDR tox: KB-V1 MDR subline cytotoxicity | KB-V1 MDR cells viability, CellTiter-Glo, 72 h | Potency, µM (top dose mostly 46.1 µM), hits mostly cytotoxic | AID 1347076 | hit rate 3.4% among 400,000; also: nearly all actives have a fitted effect of over 60% in size
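Drug-selected KB-V1 cells, grown in DMEM lacking phenol red with 10% FBS, receive compound titrations; after three days at 37 degrees C, surviving cell ATP is quantified by CellTiter-Glo luminescence and responses normalized and curve-fitted.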
A number is an active result; n = inactive; u = inconclusive; x = no result given; [ ] = another dose, or the depositor's remark. Unless noted, calls follow the shape of the dose curve; as a rule, active = well fitted curve in the direction sought with a large enough effect; inconclusive = small, poorly fitted or top-dose-only effect, or another doubt; inactive = no such curve, though single readings can be large; an effect the other way counts as inactive or inconclusive.

SMILES | RGS4 inhibitor | KB-3-1 tox | MCF10A rereplic | SW480 rereplic | TSG101-PTAP inh | KB-V1 MDR tox
Cc1cc(C)c(NC(=O)C(C)n2nc(-c3ccc(C)c(C)c3)ccc2=O)c(C)c1 (stereo not given) | n | n | x | x | x | n
CCOC(=O)C1(C)C=C(Nc2cccc(C(=O)O)c2)C(=O)N1c1ccccc1 (stereo not given) | n | n | x | x | x | n
O=C(CC1N=C2c3ccccc3N=C(SCC(=O)Nc3cccc(C(F)(F)F)c3)N2C1=O)NCc1cccs1 (stereo not given) | n | n | x | x | x | n
Cc1ccc(-c2csc3ncnc(Sc4nnc(CN5CCCCCC5=O)o4)c23)cc1 | n | 12µM | 15µM | u | n | n
CC(C)=CCNc1ncnc2c1c(C#N)cn2C1OC(CO)C(O)C1O (stereo not given) | n | u | 15µM | u | n | u
Fc1ccccc1-n1ncc2c1ncn1nc(Cc3ccccc3)nc21 | n | x | x | x | x | x
CCc1ccccc1N(C)C(=O)Cn1cnc2sc(C)c(S(=O)(=O)N3CCN(c4ncccn4)CC3)c2c1=O | n | n | x | x | x | u
CCOC(=O)N1CCN(C(=O)CCN2C(=O)/C(=C\c3cccc(OC)c3)SC2=S)CC1 | n | n | n | n | n | u
Cc1cc[n+](C2CCCCC2)c2ccccc12 | x | n | x | x | x | n
O=S(=O)(NC1CC1)c1ccc(S(=O)(=O)N2CCCC(c3nc(-c4cccnc4)no3)C2)cc1 (stereo not given) | n | n | n | n | n | 8.2µM
COc1ccccc1Nc1nc(N)nc(CN2CCN(c3ccccc3)CC2)n1 | n | n | u | n | n | u
Cc1ccc(C)c(CN2C(=O)c3ccccc3S(=O)(=O)c3ccc(C(=O)N4CCN(c5ccccc5F)CC4)cc32)c1 | n | x | x | x | x | x
COC(=O)C1Cc2c([nH]c3ccccc23)C2CCC(=O)N12 (stereo not given) | x | n | x | x | x | n
CCCCn1c(CN2CCN(c3cccc(Cl)c3)CC2)nc2c1c(=O)[nH]c(=O)n2C | n | u | u | 5.8µM | n | n
CCN(CC)c1ccc(/C=N/n2nnnc2N)c(O)c1 | n | 16.4µM | u | u | n | u
CC(C)Cc1cc(C(=O)N2N=C(C(F)F)CC2(O)C(F)F)c2ccccc2n1 (stereo not given) | n | n | u | n | n | n
O=C1CNCc2[nH]c3ccccc3c2N1c1ccccc1 | n | n | u | n | n | 23.1µM
COc1cc(/C=C(\C#N)C(=O)Nc2cc(C(F)(F)F)ccc2Cl)ccc1OCC(=O)Nc1cccc(C(F)(F)F)c1 | n | n | 21µM | u | n | n
CCN(C(=O)COc1ccc(C)cc1OC)c1cccc2ccccc12 | n | n | n | n | n | 11.6µM
Cc1ccn2c(=O)cc(COc3cccc(NC(=O)Nc4cccc(Cl)c4C)c3)nc2c1 | n | n | x | x | x | n
O=C(Nn1c(SCc2ccc(F)cc2)nc2ccsc2c1=O)c1ccccc1 | n | n | u | n | n | 4.11µM
Cc1nn(C)c(Cl)c1NC(=O)OCc1ccc(F)cc1 | n | n | n[0.0737 µM] | n | n | n
O=C(Nc1nc2ccc(F)cc2s1)c1cccc(S(=O)(=O)N2CCc3ccccc32)c1 | n | u | n | n | n | 2.9µM
CCOc1ccc(N(CC(=O)Nc2ccc3c(c2)OCO3)S(=O)(=O)c2ccccc2)cc1 | n | n | x | x | x | n
Cc1ccc2[nH]c3c(=O)n(CC(=O)Nc4ccccc4N4CCN(C)CC4)ncc3c2c1 | n | n | u | 21µM | n | n
SMILES | RGS4 inhibitor | KB-3-1 tox | MCF10A rereplic | SW480 rereplic | TSG101-PTAP inh | KB-V1 MDR tox
Cc1ccc(NC(=S)NC(NC(=O)c2ccco2)C(Cl)(Cl)Cl)cc1 (stereo not given) | n | n | 16.4µM | n | n | n
CC(=O)Nc1ccc(S(=O)(=O)N(CC(=O)O)Cc2ccccc2)cc1 | n | n | n | n[9.22 µM] | n | n
CC(=O)c1cc(-c2ccccc2)n(CC(=O)N2CCC(C)CC2)c1C | n | n | n | n | n | 5.8µM
COC(=O)c1ccc(C2C(C(=O)c3cc4ccccc4o3)=C(O)C(=O)N2c2cc(C)on2)cc1 (stereo not given) | n | n | 23.1µM | u | n | n
Cc1ccccc1OCC(=O)Nc1ccccc1N1CCCCC1 | n | u | u | u | n | 15µM
Cc1cccc(S(=O)(=O)c2c(N)n(Cc3ccco3)c3nc4ccccc4nc23)c1 | u | u | u | n | n | 18µM
COc1ccccc1C1=NOC(COc2ccc3c(C)cc(=O)oc3c2)C1 (stereo not given) | n | 1.2µM | 1.6µM | 8.2µM | n | 18µM
CSc1nc(N)nc(SCC(=O)Nc2cccc(F)c2)c1C#N | n | u | u | u | n | 2.3µM
Cc1cccc2sc(N(CCCN3CCOCC3)C(=O)CS(=O)(=O)c3ccc(F)cc3)nc12 | n | n | n | n | n | n
CCc1ccc(CNC(=O)CN2C(=O)CSc3c2c(C)nn3-c2ccccc2)cc1 | n | n | x | x | x | n
O=S(=O)(CC(CN1CCCCC1)N1CCCCC1)c1ccccc1 (stereo not given) | n | n | 6.51µM | u | n | n
COc1ccc(C2Nc3ccccc3C(=O)N2Cc2ccccc2)cc1COc1ccccc1F (stereo not given) | n | n | x | x | x | n
O=C1CN(C(=O)COc2ccc(Cl)cc2Cl)C(c2ccccc2)c2cc(F)ccc2N1 (stereo not given) | n | u | x | x | x | u
C[n+]1ccc(/C=C/c2ccc(Br)cc2)cc1 | n | u | n | n | n | n
c1ccc(N2CC3COc4ccccc4C3=N2)cc1 (stereo not given) | n | n | 13µM | 14.6µM | n | n
COc1ccc(-c2cn3nc(SCC(=O)Nc4ccc(C)c(Cl)c4)ccc3n2)cc1 | n | n | x | x | x | n
O=C(c1cc([N+](=O)[O-])ccc1Cl)N1CCc2ccccc21 | n | n | n | n | n | n
COc1cc(C(=O)OC(C)C(=O)Nc2ccc3c(c2)OCO3)ccc1OCc1c(C)noc1C (stereo not given) | n | n | n | n[9.22 µM] | n | n
Cc1ccc(S(=O)(=O)c2nc(S(C)(=O)=O)sc2N2CCCCCC2)cc1 | n | n | n | n | n | 6.5µM
OCCNc1nc(SCc2ccccc2)nc2sc3c(c12)CCC3 | u | n | u | n | n | 7.31µM
C[N+]1(CC(=O)c2ccc(I)cc2)CCCc2ccccc21 (stereo not given) | x | u | x | x | x | n
CC(C)(C)OC(=O)NCCc1nnc(S(=O)(=O)Cc2ccc(Cl)cc2Cl)o1 | n[11.4 µM] | n | 7.3µM | u | n | n
O=C(C1=C(O)C(=O)N(CCN2CCOCC2)C1c1ccc(Br)cc1)c1cc2ccccc2o1 (stereo not given) | n | n | n | n | n | n
O=S(=O)(c1ccccc1)N1CCN(Cc2ccccc2)c2ccccc21 | n | n | n | n | n | 18µM
CCCCCCCCCc1nc2sc3c(c2c(=O)n1NC(=O)c1ccccc1[N+](=O)[O-])CC(C)(C)OC3 | n | n | 2.91µM | n | n | u
COc1ccc(C(=O)Nc2ccc(-c3nc4ccccc4[nH]3)cc2)cc1OC | x | n | x | x | x | u
